In PubChem BioAssay (NCI):
Where “and” joins values, the source holds several entries; their conditions need not be identical. Identical values can stand only once. Compounds without any hit were thinned out: in the full panel of roughly 83,000, 20% have a hit.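 Assay: single dose, 48 h. Readout: percent growth (0 = no net growth; negative = cell death). Active: <10.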 Calls of active or inactive are those of the source.

tested on: UACC-62 melanoma; test: NCI-60 one-dose screen, 48 h (100 = growth as untreated, 0 = no growth, -100 = all killed); details: 10 µM unless noted

Compound	growth
CC1CC(=O)N(N(C)C)C(C#N)(C#N)C1(C#N)C#N (centres undefined)	-96.5% [100 µM] (active) and -97.6% [100 µM] (active)
Fc1ccc(Nc2nc(Cl)c3[nH]cnc3n2)cc1Cl	68% [100 µM] (inactive) and 34.7% [100 µM] (inactive)
NC1N=C(c2ccc(Cl)cc2)C2=C(N1)c1ccccc1CC2 (centres undefined)	36.7% [100 µM] (inactive) and -55.8% [100 µM] (active)
COc1c2c(c3c(c1OC)c(=O)c1ccccc1n3C)OCO2	58.8% [100 µM] (inactive)
O=C(CCc1ccc(O)c(O)c1)c1ccc(O)c(O)c1O	-41% [100 µM] (active) and -97.2% [100 µM] (active)
Cc1ccc(/C=N/Nc2nncc3ccccc23)s1	6.4% [100 µM] (active) and 1.47% [100 µM] (active)
CCCCCCCCCC(O)CC(=O)c1c(O)cccc1O (centres undefined)	-96.8% [100 µM] (active) and -100% [100 µM] (active)
Cc1cc2nn(C3CCCO3)nc2cc1C (centres undefined)	70.8% [100 µM] (inactive) and 101% [100 µM] (inactive)
Cn1c2c(c3ccccc3c1=O)C(=O)c1ccccc1-2	27.3% [100 µM] (inactive) and -100% [100 µM] (active)
CC1CC(=O)N(N(C)C)C2(C#N)C(=O)N=C(N)C12C#N (centres undefined)	-84.2% [100 µM] (active) and -92.9% [100 µM] (active)
CCOC(=O)COc1cc(-c2ccccc2)nc2cc(F)ccc12	67.3% [100 µM] (inactive) and 60.3% [100 µM] (inactive)
N/N=C(\C(=O)Nc1ccc([N+](=O)[O-])cc1)C(C1=Nc2cc([N+](=O)[O-])ccc2NC1)[N+](=O)[O-] (centres undefined)	42.3% [100 µM] (inactive) and 14.7% [100 µM] (inactive)
COc1ccc(-c2nc3ccccc3c(=S)n2OC(C)=O)cc1	-63.4% [25 µM] (active) and -95.7% [25 µM] (active)
O=C1NC(N/N=C\c2ccccc2)=N/C1=C/c1ccc(Cl)cc1	-9.96% [100 µM] (active) and 107% [100 µM] (inactive)
C=C1C(=O)O[C@@H]2C[C@@]3(C)CC(=O)C=C(C)[C@@H]3C[C@H]12	-95.6% [100 µM] (active) and -86.6% [100 µM] (active)
NC(Cc1ccc(S(=O)(=O)O)cc1)C(=O)NC(Cc1ccc(S(=O)(=O)O)cc1)C(=O)NC(Cc1ccc(S(=O)(=O)O)cc1)C(=O)NC(Cc1ccc(S(=O)(=O)O)cc1)C(=O)O (centres undefined)	86.3% [100 µM] (inactive) and 93.4% [100 µM] (inactive)
CC1C2(C)OC(=N)C(C#N)(C(c3cccc([N+](=O)[O-])c3)O2)C1(C#N)C#N (centres undefined)	100% [100 µM] (inactive)
CC(C)/C(Cl)=N/OC(=O)Nc1cccc(C(F)(F)F)c1	-93.1% [100 µM] (active) and -100% [100 µM] (active)
O=C1CC(c2ccccc2)NCCCCN2CC(CN1)C(C(O)c1ccccc1)C2=O (centres undefined)	72.5% [100 µM] (inactive) and 81.1% [100 µM] (inactive)
CCCCCCCCOC(=O)C12Oc3ccc(-c4ccc5c(c4O)C(O)=C4C(=O)CC(C)C(O)C4(C(=O)OCCCCCCCC)O5)c(O)c3C(O)=C1C(=O)CC(C)C2O (centres undefined)	-66.7% [100 µM] (active) and -97.2% [100 µM] (active)

Compound	growth
N#Cc1c(N)oc(-c2cccc([N+](=O)[O-])c2)c1C#N	-82.9% [100 µM] (active) and -75% [100 µM] (active)
Cc1ccc(OCC2OC(n3cnc4nc(N)nc(Cl)c43)CC2Oc2ccc(C)cc2)cc1 (centres undefined)	50.4% [100 µM] (inactive) and -64% [100 µM] (active)
C[C@@H]1C[C@@H]2OC(=O)[C@]3(C)[C@H]2[C@@H](OC3(C)O)[C@]2(C)C(=O)C=C[C@@H]12 (some centres undefined)	-84.2% [100 µM] (active) and -97.9% [100 µM] (active)
N#Cc1nc(-c2cccc(-c3nc(C#N)c(N)o3)n2)oc1N	89.4% [100 µM] (inactive) and 63.8% [100 µM] (inactive)
CC(C)=CC(O)C/C(C)=C/CC/C(C)=C/CCC1(C)C(CCCO)/C(=C(/C)C=O)CCC1(C)O (centres undefined)	-21.5% [100 µM] (active) and 2.9% [100 µM] (active)
COc1ccc2nc(N/N=C/c3ccc(C)s3)cc(C)c2c1	-97.7% [100 µM] (active) and -100% [100 µM] (active)
C=C1CC2(C)CCC(OC(=O)C3(C)OC3C)C(C)(OC(C)=O)C2CC1=C(C)C (centres undefined)	75.8% [100 µM] (inactive) and 12.7% [100 µM] (inactive)
CC(=N\N=C\c1ccccn1)/C(C)=N/N=C/c1ccccn1	86% [100 µM] (inactive) and 54.1% [100 µM] (inactive)
O=C(O)COc1cc(-c2ccccc2F)nc2cc3c(cc12)OCO3	83.2% [100 µM] (inactive) and 64.8% [100 µM] (inactive)
COc1cc([C@H]2OC[C@@H]3C(c4cc(OC)c5c(c4)OCO5)OC[C@H]23)cc(OC)c1OC (some centres undefined)	66.5% [100 µM] (inactive) and 25.8% [100 µM] (inactive)
COC(=O)C1=CO[C@@H](OC2OC(CO)C(O)C(O)C2O)[C@H]2[C@@H](C)[C@@H](O)[C@@H](O)[C@@H]12 (some centres undefined)	89.9% [100 µM] (inactive) and 99.1% [100 µM] (inactive)
O=C(NC1=NC2C=CC([N+](=O)[O-])=CC2S1)C(=O)Nn1c(=S)[nH]c2ccccc2c1=O (centres undefined)	-8.33% [100 µM] (active) and 16.8% [100 µM] (inactive)
CC(=O)C1=C(C)N2C(=NC3=C(CCc4ccccc43)C2c2ccc(Cl)cc2)S1 (centres undefined)	48.8% [100 µM] (inactive) and 14.3% [100 µM] (inactive)
CC1=CC(=O)c2ccc(C)cc2C1=O	-90.3% [100 µM] (active) and -100% [100 µM] (active)
Cc1ccc(NC2=N/C(=C/c3ccccc3)C(Cl)=N2)cc1	27.6% [100 µM] (inactive) and 12% [100 µM] (inactive)
CC(=O)C1=C(C)N2C(=NC3=C(CCc4ccccc43)C2c2cccc(Br)c2)S1 (centres undefined)	52.3% [100 µM] (inactive) and 8.59% [100 µM] (active)
Cc1ccc(NC(=O)/C(Cc2cc(=O)oc3cc(O)ccc23)=N\NC(C)(C)C)cc1C	87.9% [100 µM] (inactive) and 92.2% [100 µM] (inactive)
N#CC1(C#N)N[C@@H](c2ccsc2)[C@H]2C(=O)N(c3ccccc3)C(=O)[C@H]21	23.2% [100 µM] (inactive) and 0.172% [100 µM] (active)
COc1ccccc1-c1n[nH]c(-c2ccccc2O)n1	62.2% [100 µM] (inactive) and 50.3% [100 µM] (inactive)
